# p53 reactivation: re-activators of mutant p53. AID 504706. H1299 p53-A138V BP100-luciferase reporter, luminescence, 24 h. actives 0.063% (n = 320,000). Potency, µM (top dose mostly 92.2 µM), without a hit: at the highest dose activity change, positive = activation, usual class: activators; also: % of control where 0% means no effect; nearly all actives have a fitted effect of over 45% in size
#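 p53-null H1299 cells stably carrying temperature-sensitive p53-A138V and a BP100-luciferase reporter were pinned with compounds (4-point, 1:5 series) and held 24 hrs at 37 deg C. Luminescence was read 10 min after detection reagent.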
# Rab9 prom act: Rab9 promoter activation; Huh7 Rab9 promoter-luciferase reporter, luminescence, 24 h; Potency, µM (doses to about 9.22 µM), for the others: at the highest dose activation, negative = inhibition, actives largely listed as activators; actives 2.8% (n = 320,000); AID 485297; also: % of control where 0% means no effect; nearly all actives have a fitted effect of over 60% in size
#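 Using Huh7 cells stably transfected with Rab9 promoter–luciferase, compounds were incubated 24 h at 37 °C, 5% CO2; luciferase luminescence was read 10 min after reagent addition.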
# FLuc modulator: firefly luciferase modulation, counter-screen for miR-21 project | P08659 | purified FLuc, Km substrates, luminescence inhibition | Potency, µM (doses to about 57.5 µM), for inactives: at the highest dose activity change, negative = inhibition, usual class: inhibitors | actives 6.9% (n = 360,000) | AID 588342;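 also: plate controls were vehicle for no effect and reference inhibitor for full effect; nearly all actives have a fitted effect of over 55% in size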
# Target sequence (P08659 whole entry, looked up): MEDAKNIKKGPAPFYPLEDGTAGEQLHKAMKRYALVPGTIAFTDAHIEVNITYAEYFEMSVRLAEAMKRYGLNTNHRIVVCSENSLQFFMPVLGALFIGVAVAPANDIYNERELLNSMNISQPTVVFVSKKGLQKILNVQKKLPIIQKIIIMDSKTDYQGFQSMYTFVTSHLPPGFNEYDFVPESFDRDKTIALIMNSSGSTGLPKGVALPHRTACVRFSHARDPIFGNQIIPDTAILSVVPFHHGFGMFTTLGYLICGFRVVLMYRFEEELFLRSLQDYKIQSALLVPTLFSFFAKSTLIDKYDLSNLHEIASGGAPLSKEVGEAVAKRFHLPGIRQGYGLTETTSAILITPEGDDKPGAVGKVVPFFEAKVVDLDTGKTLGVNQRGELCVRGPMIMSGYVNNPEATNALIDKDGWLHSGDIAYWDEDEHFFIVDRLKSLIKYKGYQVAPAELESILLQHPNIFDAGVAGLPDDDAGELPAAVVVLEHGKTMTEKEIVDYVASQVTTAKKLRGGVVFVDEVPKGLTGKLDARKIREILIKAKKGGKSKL
#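 Purified P. pyralis luciferase, 10 nM final, with Km-level 10 uM D-luciferin and 10 uM ATP in 50 mM Tris acetate pH 7.5, 10 mM Mg acetate, 0.01% Tween-20, 0.05% BSA; 6-point qHTS titration about 60 µM downward; luminescence read.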
# SMN2 splice enh: enhancers of SMN2 splice variant expression | HEK293 SMN2-luciferase splicing reporter, luminescence, 30-36 h | Potency, µM (doses to about 46.1 µM), for the others: top-dose activity change, positive = activation, usual class: activators | actives 2.8% (n = 210,000) | AID 1458; also: % of control where 0% means no effect; nearly all actives have a fitted effect of over 55% in size
#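 HEK293 cells carry an SMN2 minigene-luciferase reporter in which exon 7 inclusion puts luciferase in frame. Cells were seeded at 2000 cells/well, attached for 10-12 hours, then exposed to compounds for 30-36 hours at 37C before ONE-Glo luminescence.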
# ELG1 genotox: induces genotoxicity in HEK293T cells with luciferase-tagged ELG1; Potency, µM (top dose mostly 46 µM), without a hit: top-dose activity change, positive = activation, actives largely listed as activators; HEK293T ELG1-luciferase reporter, luminescence, 16 h; actives 1.3% (n = 330,000); also: % of control where 0% means no effect; nearly all actives have a fitted effect of over 60% in size
#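 Luminescence read-out: rising ELG1-luciferase signal, reflecting elevated ELG1 protein under genetic stress, flags genotoxic compounds. Cells were treated for 16 hr at 37 °C before ONE-Glo detection.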
# NPC1 promoter act: activates the NPC1 promoter; Huh7 NPC1 promoter luciferase reporter, 24 h; Potency, µM (top dose mostly 9.22 µM), without a hit: top-dose activation, actives largely listed as activators; actives 2.4% (n = 320,000); AID 485313; also: % of control where 0% means no effect; nearly all actives have a fitted effect of over 60% in size
#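 Luminescence read-out of NPC1 promoter-driven luciferase in stably transfected Huh7 cells; compounds delivered in DMSO and left 24 h at 37C, 5% CO2, qHTS titration format.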
# The depositor's hits bear a star; ? = inconclusive; nt = no result shown; [ ] = dose if it differs, or a comment. A selection: hits, their analogues and other compounds. The true share with any hit is near 7.4%. Calls follow the shape of the dose curve; as a rule, active = well fitted curve in the direction sought with a large enough effect; inconclusive = small, poorly fitted or top-dose-only effect, or another doubt; inactive = no such curve, though single readings can be large; an effect the other way counts as inactive or inconclusive. Potency is read from the fitted curve at half-maximal effect.
SMILES,p53 reactivation,Rab9 prom act,FLuc modulator,SMN2 splice enh,ELG1 genotox,NPC1 promoter act
COc1ccccc1N1CCN(c2nc(-c3ccccc3)cc(C(F)(F)F)n2)CC1,2%,0%,0%,-12%,-4%,-1%
CC(C)CNC(=S)NC(=O)c1ccc(F)cc1,?,17%,30µM*,?,?,22%
CSc1nnc2c3ccccc3n(CCc3ccccc3)c2n1,-2%,10%,-3%,4µM*,-17%,-4%
O=C(NCc1ccccc1F)C1CCN(Cc2cc3ccccc3n2Cc2cccc(Cl)c2)CC1,nt,nt,-2%,nt,nt,nt
Cc1c(Cl)cccc1-c1ccc(CNc2ccc3[nH]c(=O)[nH]c3c2)o1,nt,nt,-10%,nt,nt,nt
N/C(=N\OC(=O)CCC1CCCC1)c1cccc([N+](=O)[O-])c1,10%,1%,9.5µM*,nt,4%,1%
Cc1ccc2[nH]c(C)c(CCNC(=O)c3cc4cc(Br)ccc4oc3=O)c2c1,nt,nt,-6%,3%,nt,nt
CC(C)(C)c1ccc(C2NC(=O)c3n[nH]c(-c4cccs4)c32)cc1 (centres undefined),nt,nt,5%,-41%,nt,nt
CC1(C)NC(=O)N(CC(=O)N2CCN(c3ccc([N+](=O)[O-])cc3)CC2)C1=O,0%,0%,0%,nt,-2%,1%
CCC1=C2CC[C@H]3C(=O)N(c4ccccc4)C(=O)[C@H]3[C@H]2[C@@]2(Cc3ccccc3)C(=NCC3CC3)OC(=O)N2C1=O,nt,nt,nt,0%,nt,nt
CC(=O)c1cccc(N=Cc2c(O)ccc3ccccc23)c1,2%,4%,?,nt,0%,-1%
CCN(CC)c1ccc(C(=O)Nc2cccc(F)c2)cc1,?,1.1µM*,?,8.9µM*,?,0.79µM*
O=C(NCc1ccc(F)cc1)C1CCCCN1S(=O)(=O)c1ccc(F)cc1 (centres undefined),nt,nt,2%,nt,nt,nt
Cc1ccc(OCc2ccc(C(=O)N3CCCC3)o2)c([N+](=O)[O-])c1,10%,18%,?,nt,15%,20%
CCc1ccc(-c2cc(C(=O)NN3CCOCC3)c3ccccc3n2)cc1,2%,3%,4.8µM*,1%,3%,10%
O=C(Nc1ccc(OCc2ccccc2)cc1)c1ccccc1,9%,?,1%,?,16%,?
CC(C)(C)c1ccc(-c2nc3cc(NC(=O)c4cc5ccccc5o4)ccc3o2)cc1,nt,nt,?,4%,nt,nt
CCc1cccc(NC(=O)c2ccc(CN3C(=O)C(C)=C(c4ccc(OC)cc4)S3(=O)=O)cc2)c1,nt,nt,-8%,nt,nt,nt
CC(=O)OCc1cnc(C)c2oc(=O)c(C(=O)Nc3ccc(F)cc3C)cc12,nt,nt,-18%,nt,nt,nt
CCOC(=O)/C(C#N)=C/c1cc(C)n(-c2ccccc2)c1C,20%,0.56µM*,0.54µM*,-73%,0.65µM*,3.2µM*
O=C(Cc1csc(NC(=O)Nc2cccc(Cl)c2)n1)NCc1cccnc1,?,14%,6.7µM*,nt,-8%,11%
COc1ccccc1C(=O)Nc1ccc(N2CCCCC2)cc1,?,4µM*,2.7µM*,18µM*,2.9µM*,?
O=[N+]([O-])c1ccc2nc(-c3ccccc3[N+](=O)[O-])[nH]c2c1,?,12%,?,-5%,-12%,1%
Cc1ccc(Nc2nc(C)cs2)cc1,5%,?,13µM*,8.9µM*,21µM*,?
NC(=O)C1CCN(C(=O)c2ccc3nc(N4CCCCC4)sc3c2)CC1,19%,3.2µM*,?,nt,?,2.8µM*
SMILES,p53 reactivation,Rab9 prom act,FLuc modulator,SMN2 splice enh,ELG1 genotox,NPC1 promoter act
COc1ccc2o/c(=N/NC(=O)c3cccs3)c(C(N)=O)cc2c1,?,?,?,14µM*,14%,?
CC(=O)Nc1ccc(NC(=O)Cn2nc(C(=O)Nc3ccc(C)cc3)ccc2=O)cc1,1%,0%,5%,nt,-2%[9.26 µM],-1%
CN1/C(=C\C(=O)Nc2cccnc2)c2ccccc2CC1(C)C,1%,-3%,-1%,-4%,-6%,-2%
COc1cccc(/C=N/N2C(=O)CSC2=S)c1O,?,-1%,27µM*,11%,2%,8%
COc1ccc(-c2nc3ccc(Cl)cn3c2Nc2ccc(C)cc2)cc1,nt,nt,-6%,10%,nt,nt
Cc1ccn2c(Nc3ccccc3C)c(-c3ccncc3)nc2c1,1%,-10%,?,18µM*,2%,-3%
Cc1ccc(-c2ccc(NC(=O)C3C4C=CC(C4)C3C(=O)O)cc2)o1 (centres undefined),25%,3.2µM*,15µM*,-28%,15%,3.5µM*
O=c1c2sc3ccccc3c2n(Cc2ccc(Cl)cc2)c(=O)n1Cc1ccco1,nt,nt,-9%,-5%,nt,nt
Cc1ccc(C(=O)Nc2ccccc2C(=O)NC(Cc2c[nH]c3ccccc23)C(=O)O)cc1 (centres undefined),5%,21%,11µM*,23%,9%,11%
O=C1c2ccccc2NC(c2ccccc2O)N1c1ccc(F)cc1 (centres undefined),12%,4µM*,-14%,nt,?,4µM*
C/C(=N\Nc1cc(-c2ccccc2)nc(-c2ccccc2)n1)c1ccc(O)c(C)c1,-25%,0%,0%,nt,-3%,-3%
COc1cccc(CN2CCCN(CC(=O)Nc3ccc4c(c3)OCCO4)S2(=O)=O)c1,nt,nt,-11%,nt,nt,nt
Cc1ccc(-n2ncc3c(=O)n(CC(N)=O)cnc32)cc1C,2%,11%,-19%,nt,6%,8%
Cc1nnc(N2CCCC(C(=O)Nc3cccc(C(F)(F)F)c3)C2)c2nn(-c3ccccc3)c(C)c12 (centres undefined),nt,nt,-8%,nt,nt,nt
O=c1cc(-c2ccccc2)nc(SCc2nc(-c3cccc(C(F)(F)F)c3)no2)[nH]1,nt,nt,-15%,nt,nt,nt
CCNc1nc(NCC)nc(N/N=C/c2ccc(O)c(O)c2)n1,0%,?,21µM*,?,?,26%
COc1ccc2nc(NC(=O)Cc3ccc(OC)c(S(=O)(=O)N4CCOCC4)c3)sc2c1,-2%,7%,24µM*,-23%,-1%,11%
COc1ccccc1NC(=O)c1ccccc1NC(=O)c1ccccc1,nt,nt,15µM*,-8%,nt,nt
Cc1cc(C)n(CC(O)Cn2c3ccccc3c3ccccc32)n1 (centres undefined),-1%,-5%,2%,13µM*,-2%,0%
Cc1nnc2c(N3CCN(c4ccccc4F)CC3)nc3ccc(C(=O)c4ccccc4)cc3n12,nt,nt,-3%,nt,nt,nt
O=C(Nc1ccc2c(c1)OCO2)c1ccc(N2CCCC2)c([N+](=O)[O-])c1,4%,-1%,19µM*,24%,3%,14%
COc1ccc(-c2cc(C(F)(F)F)nc(SCCC(=O)Nc3ccc(OC)c(OC)c3)n2)cc1,nt,nt,0%,-10%,nt,nt
O=C(c1cc(COc2ccc(F)cc2Cl)on1)N1C[C@H]2CC[C@H]1C2,-8%,2.8µM*,13µM*,nt,?,?
CCc1ccc(S(=O)(=O)c2cn(Cc3ccc(OC)cc3)c3cc(OC)c(OC)cc3c2=O)cc1,nt,nt,-2%,-5%,nt,nt

# Screens deposited in PubChem BioAssay by National Center for Advancing Translational Sciences (NCATS).
